Results as given in PubChem BioAssay (NCI).
About 79,000 compounds went through this panel and 15% of them were active in at least one assay; those are over-represented in the sample as a whole. A number with no mark means an inactive call. The source made the active and inactive calls. Rule as the data show it: active = growth inhibition above about 70%; inactive = the rest.

Legend:
[1] = NCI Yeast Anticancer Drug Screen. Data for the rad52 strain (AID 147);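 also: 0% = growth of vehicle-treated control cultures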; settings: S. cerevisiae rad52 mutant growth inhibition, hits give high values
Method in brief: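 Yeast strain carrying a DNA damage repair alteration was exposed to test compounds. Growth inhibition was measured relative to vehicle-treated controls.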

[2] = NCI Yeast Anticancer Drug Screen. Data for the wt1 strain (AID 149);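 also: 0% = growth of vehicle-treated wt1 cultures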; settings: S. cerevisiae wt1 strain (SPY 50644) growth inhibition, hits give high values
Method in brief: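 Yeast wt1 strain exposed to compounds; growth inhibition measured relative to vehicle-treated controls.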

[3] = NCI Yeast Anticancer Drug Screen. Data for the rad50EPP+ strain (AID 151);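 also: 0% = growth of vehicle-treated control cultures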; settings: S. cerevisiae rad50 mutant strain, hits give high values
Method in brief: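 Yeast strain carrying rad50 alteration (rad50EPP+) exposed to compounds; growth inhibition measured relative to vehicle-treated controls.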

[4] = NCI Yeast Anticancer Drug Screen. Data for the rad50 strain (AID 155);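 also: 0% = growth of vehicle-only cultures of the same strain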; settings: S. cerevisiae rad50 strain growth inhibition, hits give high values
Method in brief: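 Yeast carrying a defined DNA repair defect were exposed to test compounds, and growth was compared with vehicle-treated controls to give percent inhibition.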

[5] = NCI Yeast Anticancer Drug Screen. Data for the mec2-1 strain (AID 157); settings: S. cerevisiae mec2-1 strain, hits give high values
Method in brief: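 mec2-1 yeast strain, carrying an alteration in DNA damage repair or cell cycle control, was exposed to compounds; growth inhibition was measured relative to vehicle-treated controls.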

[6] = NCI Yeast Anticancer Drug Screen. Data for the rad14 strain (AID 159);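 also: 0% = growth of vehicle-treated control cultures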; settings: S. cerevisiae rad14 strain growth inhibition, hits give high values
Method in brief: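 Yeast cells carrying a defined DNA-repair defect were exposed to compounds, and growth inhibition was calculated relative to vehicle-treated control cultures.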

[7] = NCI Yeast Anticancer Drug Screen. Data for the sgs1 mgt1 strain (AID 161);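 also: 0% = growth of cultures given vehicle only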; settings: S. cerevisiae sgs1 mgt1 strain, hits give high values
Method in brief: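 Percent growth inhibition was derived by comparing compound-exposed mutant yeast with vehicle-exposed cultures. The strain carries alterations in DNA damage repair.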

[8] = NCI Yeast Anticancer Drug Screen. Data for the CLN2oe strain (AID 163);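 also: 0% = growth of vehicle-only control cultures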; settings: S. cerevisiae CLN2oe strain, hits give high values
Method in brief: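 Yeast cells carrying a defined cell-cycle control alteration were exposed to test compounds. Growth inhibition was scored against vehicle-treated control cultures.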

[9] = NCI Yeast Anticancer Drug Screen. Data for the cln2 rad14 strain (AID 165);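 also: 0% = growth equal to vehicle treated cultures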; settings: S. cerevisiae cln2 rad14 strain, hits give high values
Method in brief: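 Yeast carrying cln2 and rad14 alterations (cell cycle control and DNA damage repair) were exposed to compounds. Growth inhibition was measured against vehicle-treated controls.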

[10] = NCI Yeast Anticancer Drug Screen. Data for the bub3 strain (AID 167); settings: S. cerevisiae bub3 mutant strain, hits give high values
Method in brief: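 Compounds were applied to a genetically altered yeast strain carrying a cell-cycle control defect. Growth inhibition was scored against vehicle-treated controls.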

[11] = NCI Yeast Anticancer Drug Screen. Data for the wt2 strain (AID 169);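 also: 0% = growth of vehicle-treated yeast cultures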; settings: S. cerevisiae wt2 strain growth inhibition, hits give high values
Method in brief: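 Yeast cells were exposed to test compounds, and growth inhibition was measured relative to vehicle-treated controls.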

[12] = NCI Yeast Anticancer Drug Screen. Data for the mlh1 strain (AID 171);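 also: 0% = growth of vehicle-treated control cultures of the same strain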; settings: S. cerevisiae mlh1 strain growth inhibition, hits give high values
Method in brief: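 Yeast carrying a defined genetic alteration in DNA damage repair or cell cycle control were exposed to test compounds. Growth inhibition was measured relative to vehicle-treated controls.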

[13] = NCI Yeast Anticancer Drug Screen. Data for the sgs1 strain (AID 173);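 also: 0% = growth of vehicle-only control cultures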; settings: S. cerevisiae sgs1 mutant, hits give high values
Method in brief: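 Yeast mutant strains carrying defined defects in DNA damage repair or cell cycle control were exposed to test compounds. Growth inhibition was scored against vehicle-treated controls.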

[14] = NCI Yeast Anticancer Drug Screen. Data for the mlh1 rad18 strain (AID 175); settings: S. cerevisiae mlh1 rad18 strain growth inhibition, hits give high values
Method in brief: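 Growth inhibition of the yeast strain was measured after compound exposure and expressed relative to vehicle-treated controls. The strain carries defined defects in DNA damage repair.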

[15] = NCI Yeast Anticancer Drug Screen. Data for the rad18 strain (AID 177); settings: S. cerevisiae rad18 mutant growth inhibition, hits give high values
Method in brief: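 Yeast carrying a defined DNA damage repair alteration were exposed to compounds. Growth inhibition was expressed relative to vehicle-treated controls.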

[16] = at 5.0 µM (retest, dose inferred, filed as 0.5)
[17] = at 50.0 µM (retest, dose inferred, filed as 5.0)

Compound: N#Cc1sc2c(c1OC(=O)c1ccco1)c(=O)n(-c1ccccc1)c(=S)n2-c1ccccc1
- growth inhibition ([1]; at 1.2 µM): 0%
- growth inhibition ([1]; at 3.7 µM): 1%
- growth inhibition ([1]; at 11.0 µM): -1%
- growth inhibition ([1]; at 33.0 µM): 0%
- growth inhibition ([1]; at 100.0 µM): 0%
- growth inhibition ([2]; at 1.2 µM): -3%
- growth inhibition ([2]; at 3.7 µM): -4%
- growth inhibition ([2]; at 11.0 µM): -1%
- growth inhibition ([2]; at 33.0 µM): -1%
- growth inhibition ([2]; at 100.0 µM): 0%
- growth inhibition ([3]; at 1.2 µM): 9%
- growth inhibition ([3]; at 3.7 µM): 6%
- growth inhibition ([3]; at 11.0 µM): 11%
- growth inhibition ([3]; at 33.0 µM): 8%
- growth inhibition ([3]; at 100.0 µM): 5%
- growth inhibition ([4]; at 1.2 µM): 0%
- growth inhibition ([4]; at 3.7 µM): 2%
- growth inhibition [4, 16]: 3%
- growth inhibition ([4]; at 11.0 µM): 1%
- growth inhibition ([4]; at 33.0 µM): 0%
- growth inhibition [4, 17]: 94% (active)
- growth inhibition ([4]; at 50.0 µM): 94.6% (active)
- growth inhibition ([4]; at 100.0 µM): -1%
- growth inhibition ([5]; at 1.2 µM): -1%
- growth inhibition ([5]; at 3.7 µM): -1%
- growth inhibition [5, 16]: 7%
- growth inhibition ([5]; at 11.0 µM): -2%
- growth inhibition ([5]; at 33.0 µM): -6%
- growth inhibition [5, 17]: 82% (active)
- growth inhibition ([5]; at 50.0 µM): 95% (active)
- growth inhibition ([5]; at 100.0 µM): 0%
- growth inhibition ([6]; at 1.2 µM): 1%
- growth inhibition ([6]; at 3.7 µM): 1%
- growth inhibition ([6]; at 11.0 µM): 3%
- growth inhibition ([6]; at 33.0 µM): 2%
- growth inhibition ([6]; at 100.0 µM): -2%
- growth inhibition [7, 16]: 0%
- growth inhibition [7, 17]: 95% (active)
- growth inhibition ([7]; at 50.0 µM): 95.7% (active)
- growth inhibition ([8]; at 1.2 µM): -2%
- growth inhibition ([8]; at 3.7 µM): -1%
- growth inhibition ([8]; at 11.0 µM): 4%
- growth inhibition ([8]; at 33.0 µM): -1%
- growth inhibition ([8]; at 100.0 µM): -6%
- growth inhibition [9, 16]: 23%
- growth inhibition [9, 17]: 91% (active)
- growth inhibition ([9]; at 50.0 µM): 94% (active)
- growth inhibition ([10]; at 1.2 µM): 0%
- growth inhibition ([10]; at 3.7 µM): -4%
- growth inhibition [10, 16]: 13%
- growth inhibition ([10]; at 11.0 µM): -3%
- growth inhibition ([10]; at 33.0 µM): 0%
- growth inhibition [10, 17]: 91% (active)
- growth inhibition ([10]; at 50.0 µM): 95.4% (active)
- growth inhibition ([10]; at 100.0 µM): -6%
- growth inhibition ([11]; at 1.2 µM): -1%
- growth inhibition ([11]; at 3.7 µM): -1%
- growth inhibition ([11]; at 11.0 µM): -2%
- growth inhibition ([11]; at 33.0 µM): -9%
- growth inhibition ([11]; at 100.0 µM): 3%
- growth inhibition ([12]; at 1.2 µM): -4%
- growth inhibition ([12]; at 3.7 µM): -2%
- growth inhibition ([12]; at 11.0 µM): -2%
- growth inhibition ([12]; at 33.0 µM): -5%
- growth inhibition ([12]; at 100.0 µM): -3%
- growth inhibition ([13]; at 1.2 µM): 0%
- growth inhibition ([13]; at 3.7 µM): 1%
- growth inhibition ([13]; at 11.0 µM): 0%
- growth inhibition ([13]; at 33.0 µM): 1%
- growth inhibition ([13]; at 100.0 µM): 0%
- growth inhibition [14, 16]: 59%
- growth inhibition [14, 17]: 94% (active)
- growth inhibition ([14]; at 50.0 µM): 95.2% (active)
- growth inhibition ([15]; at 1.2 µM): 0%
- growth inhibition ([15]; at 3.7 µM): 1%
- growth inhibition ([15]; at 11.0 µM): -17%
- growth inhibition ([15]; at 33.0 µM): 2%
- growth inhibition ([15]; at 100.0 µM): -1%

Compound: Cc1ccc(Nc2c3c(c(C#N)c4nc5ccccc5n24)CCCC3)cc1
- growth inhibition ([1]; at 1.2 µM): 6%
- growth inhibition ([1]; at 3.7 µM): 21%
- growth inhibition ([1]; at 11.0 µM): 24%
- growth inhibition ([1]; at 33.0 µM): 70% (active)
- growth inhibition ([1]; at 100.0 µM): 72% (active)
- growth inhibition ([2]; at 1.2 µM): 7%
- growth inhibition ([2]; at 3.7 µM): 26%
- growth inhibition ([2]; at 11.0 µM): 23%
- growth inhibition ([2]; at 33.0 µM): 40%
- growth inhibition ([2]; at 100.0 µM): 59%
- growth inhibition ([3]; at 1.2 µM): 14%
- growth inhibition ([3]; at 3.7 µM): 23%
- growth inhibition ([3]; at 11.0 µM): 27%
- growth inhibition ([3]; at 33.0 µM): 38%
- growth inhibition ([3]; at 100.0 µM): 31%
- growth inhibition ([4]; at 1.2 µM): 1%
- growth inhibition ([4]; at 3.7 µM): 32%
- growth inhibition [4, 16]: 31%
- growth inhibition ([4]; at 11.0 µM): 23%
- growth inhibition ([4]; at 33.0 µM): 71% (active)
- growth inhibition [4, 17]: 74% (active)
- growth inhibition ([4]; at 50.0 µM): 63.3%
- growth inhibition ([4]; at 100.0 µM): 70% (active)
- growth inhibition ([5]; at 1.2 µM): -15%
- growth inhibition ([5]; at 3.7 µM): 15%
- growth inhibition [5, 16]: 12%
- growth inhibition ([5]; at 11.0 µM): 11%
- growth inhibition ([5]; at 33.0 µM): 65%
- growth inhibition [5, 17]: 58%
- growth inhibition ([5]; at 50.0 µM): 66%
- growth inhibition ([5]; at 100.0 µM): 73% (active)
- growth inhibition ([6]; at 1.2 µM): 1%
- growth inhibition ([6]; at 3.7 µM): 10%
- growth inhibition ([6]; at 11.0 µM): 10%
- growth inhibition ([6]; at 33.0 µM): 25%
- growth inhibition ([6]; at 100.0 µM): 36%
- growth inhibition [7, 16]: 16%
- growth inhibition [7, 17]: 30%
- growth inhibition ([7]; at 50.0 µM): 74.5% (active)
- growth inhibition ([8]; at 1.2 µM): 20%
- growth inhibition ([8]; at 3.7 µM): 34%
- growth inhibition ([8]; at 11.0 µM): 21%
- growth inhibition ([8]; at 33.0 µM): 70% (active)
- growth inhibition ([8]; at 100.0 µM): 62%
- growth inhibition [9, 16]: 21%
- growth inhibition [9, 17]: 14%
- growth inhibition ([9]; at 50.0 µM): 72.8% (active)
- growth inhibition ([10]; at 1.2 µM): 8%
- growth inhibition ([10]; at 3.7 µM): 15%
- growth inhibition [10, 16]: 26%
- growth inhibition ([10]; at 11.0 µM): 23%
- growth inhibition ([10]; at 33.0 µM): 74% (active)
- growth inhibition [10, 17]: 34%
- growth inhibition ([10]; at 50.0 µM): 78.8% (active)
- growth inhibition ([10]; at 100.0 µM): 76% (active)
- growth inhibition ([11]; at 1.2 µM): 4%
- growth inhibition ([11]; at 3.7 µM): -8%
- growth inhibition ([11]; at 11.0 µM): 59%
- growth inhibition ([11]; at 33.0 µM): 74% (active)
- growth inhibition ([11]; at 100.0 µM): 72% (active)
- growth inhibition ([12]; at 1.2 µM): -5%
- growth inhibition ([12]; at 3.7 µM): 15%
- growth inhibition ([12]; at 11.0 µM): 22%
- growth inhibition ([12]; at 33.0 µM): 78% (active)
- growth inhibition ([12]; at 100.0 µM): 78% (active)
- growth inhibition ([13]; at 1.2 µM): 30%
- growth inhibition ([13]; at 3.7 µM): 34%
- growth inhibition ([13]; at 11.0 µM): 29%
- growth inhibition ([13]; at 33.0 µM): 77% (active)
- growth inhibition ([13]; at 100.0 µM): 81% (active)
- growth inhibition [14, 16]: 28%
- growth inhibition [14, 17]: 68%
- growth inhibition ([14]; at 50.0 µM): 6.1%
